The results in this text go back to PubChem BioAssay AID1416 (The Scripps Research Institute Molecular Screening Center, 2008).

Molecules are shown by their SMILES. Screen size: about 220,000 compounds; about 370 (0.17%) were called active. The list comes from a sample in which actives are over-represented; it also holds similar structures and randomly drawn compounds. Unmarked numbers belong to inactive results.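 How the source made its calls: active means inhibition above the mean inhibition of all tested compounds plus 3 SD, set separately per screening campaign (cut at about 2.9% in these data); inactive means the rest.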

The target in this assay is Eukaryotic translation initiation factor 2-alpha kinase 3 (Homo sapiens) (UniProt Q9NZJ5). The assay is described as follows: block of dimerizer-induced PERK translation repression, primary screen, PERK inhibitor project, CHO PERK-DD cells, SEAP luminescence, HTS (AID 1416).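 Further: PERK kinase domain activated by AP20187 dimerizer at 100 nM; 0% = DMSO with dimerizer and 100% = rapamycin at 8.4 µM.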 To be noted: CHO PERK-DD fusion, SEAP luminescence translation reporter; at 5.6 µM; active compounds read high.
Sequence of Eukaryotic translation initiation factor 2-alpha kinase 3 (Homo sapiens) (Q9NZJ5 whole entry, looked up, the tested form may be a part): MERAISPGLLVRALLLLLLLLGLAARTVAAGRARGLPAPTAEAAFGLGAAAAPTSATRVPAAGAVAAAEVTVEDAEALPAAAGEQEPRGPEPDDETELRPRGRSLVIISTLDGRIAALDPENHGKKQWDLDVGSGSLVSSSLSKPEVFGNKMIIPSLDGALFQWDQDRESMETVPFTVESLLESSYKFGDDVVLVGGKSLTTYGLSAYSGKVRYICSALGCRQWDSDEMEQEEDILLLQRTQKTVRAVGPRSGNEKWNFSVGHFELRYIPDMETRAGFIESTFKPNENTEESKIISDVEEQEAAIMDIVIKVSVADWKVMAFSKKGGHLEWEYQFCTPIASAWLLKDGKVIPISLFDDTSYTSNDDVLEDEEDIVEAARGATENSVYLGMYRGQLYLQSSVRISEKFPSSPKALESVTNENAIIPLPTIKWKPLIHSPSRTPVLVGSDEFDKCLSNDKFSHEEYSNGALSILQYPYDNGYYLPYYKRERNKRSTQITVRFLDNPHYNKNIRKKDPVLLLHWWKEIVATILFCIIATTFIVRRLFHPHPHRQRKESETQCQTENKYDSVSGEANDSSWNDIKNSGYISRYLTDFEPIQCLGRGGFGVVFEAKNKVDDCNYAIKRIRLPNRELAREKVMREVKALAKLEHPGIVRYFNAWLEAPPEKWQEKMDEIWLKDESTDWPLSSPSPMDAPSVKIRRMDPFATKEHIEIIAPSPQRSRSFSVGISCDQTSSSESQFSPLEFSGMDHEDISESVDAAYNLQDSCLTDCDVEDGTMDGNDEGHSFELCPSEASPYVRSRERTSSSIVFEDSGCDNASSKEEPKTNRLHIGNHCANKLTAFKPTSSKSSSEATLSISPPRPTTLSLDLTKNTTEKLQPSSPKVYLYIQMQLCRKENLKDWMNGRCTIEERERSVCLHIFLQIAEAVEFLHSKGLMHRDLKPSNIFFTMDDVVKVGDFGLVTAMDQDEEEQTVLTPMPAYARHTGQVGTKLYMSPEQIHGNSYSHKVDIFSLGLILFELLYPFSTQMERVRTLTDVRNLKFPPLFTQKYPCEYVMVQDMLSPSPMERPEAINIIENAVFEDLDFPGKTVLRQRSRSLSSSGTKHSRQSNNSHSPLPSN
The inhibition is the relative decrease from the control value, in per cent. `CN(C)S(=O)(=O)c1ccc(NC(=O)N2CCOCC2)cc1`: the inhibition was 0.79%.
On to `CC(=O)c1ccc2c(c1)OCCOCCOc1ccc(C(C)=O)cc1OCCOCCO2`, for which the inhibition is -1%.
Then `Cc1cccc(C)c1NC(=O)Nc1ccccc1-n1ccnc1`, with 1.72%; and `C=C(C)CSc1nnc(-c2ccc(C)cc2)n1N`, with 0.46%.
To `O=C(COc1ccc([N+](=O)[O-])cc1Cl)Nn1cnnc1` belongs 0.99%; to `CCOc1cnc(C(=O)NNC(=O)c2ccccc2Br)o1`, 1.53%.
Take `Cc1ccccc1C1=N/C(=C/c2cccnc2)C(=O)O1`: the inhibition was 0.44%.
As to `CC(C)CCSc1ncnc2c1oc1nc3c(cc12)COC(C)(C)C3`, the inhibition was -0.1%.
In the case of `COc1ccc(N2C(=O)C(Cc3ccccc3)NC2=S)cc1` (stereo unspecified), the inhibition was 0.37%.
To `CC(=O)C1(C)N(O)C(C)(C)C(c2cccs2)=[N+]1[O-]` (stereo unspecified) belongs 0.19%.
Then `Cc1ccc(Oc2cnn(-c3ccccc3)c(=O)c2Br)cc1`, with 2.99% (active).
To `CN(C)S(=O)(=O)N1CCN(c2ccc([N+](=O)[O-])cc2)CC1` belongs 0.53%.
`COc1ccccc1N=C(C)C1=C(O)COC1=O`: the inhibition is 0.22%.
As for `Cc1nc(CN2CCN(C(=O)CCc3nnc(Cc4c[nH]c5ccccc45)o3)CC2)cs1`, the inhibition was 0.14%.
To `Cn1c(=O)c2cc(S(=O)(=O)NCCC(=O)Nc3ccc(F)cc3F)ccc2n(C)c1=O` belongs 2.78%; to `O=C(NNc1cc(Cl)cc(Cl)c1)c1c(F)cccc1Cl`, 0.97%.
As to `Cc1ccc(OCc2n[nH]c(=S)n2-c2ccc(C)cc2)cc1`, the inhibition is 0.51%.
Then `O=c1c2sccc2nc(SCc2cc(=O)n3ccccc3n2)n1-c1ccc(Br)cc1`, with -1.2%; and `Cc1ccc(C2Nc3ccccc3C(=O)N2CCN2CCNC2=O)cc1` (stereo unspecified), with 0.32%.
To `C=CCSc1nc(N)cc(=O)[nH]1` belongs 2.99% (active); to `O=C(NC(=O)c1cc(OCC(F)(F)F)ccc1OCC(F)(F)F)Nc1ccccc1`, 0.87%.
To `Cc1cccc(N2CCN(c3ccc(NC(=O)/C=C\C(=O)O)cc3)CC2)c1` belongs 0.1%; to `Cc1cnc(NC(=O)CSc2nnc(C)s2)s1`, 1.08%.
In the case of `COc1ccc([N+](=O)[O-])cc1N(CC(O)Cn1nnc2ccccc21)S(=O)(=O)c1ccc(C)cc1` (stereo unspecified), the inhibition was -0.77%.
Then `COC(=O)c1cc2n(n1)CCCNC2=O`, with 0.06%.
Then `COCc1c(C(=O)OCc2c(C)noc2C)oc2ccccc12`, with 1.59%; and `O=S(=O)(Nc1ncccn1)c1ccc(NS(=O)(=O)c2cccc(Cl)c2Cl)cc1`, with 0.64%; and `CC(=O)N1CCN(S(=O)(=O)c2ccc(C)c([N+](=O)[O-])c2)C1C(C)C` (stereo unspecified), with 0.34%.
Then `CN(C)S(=O)(=O)c1cccc(NC(=S)NCc2ccc3c(c2)OCO3)c1`, with -0.05%; and `Cc1ccc2cc(C)c(N3CCC(C)CC3)nc2c1`, with 1.08%; and `COC(OC)c1ccnc(SCc2ccccc2Cl)n1`, with 1.69%.
Take `O=C(CCNc1n[nH]c(=O)[nH]c1=O)N/N=C\c1ccc(Br)cc1`: the inhibition is 1.9%.
Take `COc1ccc(-c2csc(NC(=O)COC(=O)c3ccc(Br)o3)n2)cc1`: the inhibition was 0.82%.
For the molecule `CCc1ccc(N(CC(=O)Nc2sc3c(c2C(=O)OC)CCCC3)S(C)(=O)=O)cc1`, the inhibition was 0.54%.
Take `CC1=NN(C(C)C)C(=O)C1`: the inhibition was 0.1%.
Then `CN(C)C(=O)c1cc(Br)ccc1Cl`, with 2.54%; and `CC(C)N1CCC(=NNc2ccc([N+](=O)[O-])cc2S(=O)(=O)N2CCOCC2)CC1`, with 1%; and `S=c1[nH]nc(COc2ccccc2)n1-c1ccccc1`, with 0.99%.
To `CSCC[C@H](NC(=O)NCCc1ccc(F)cc1)C(=O)O` belongs 0.4%.
To `CN(C)/C=C(/C(=O)c1ccc(Cl)c(Cl)c1)c1nnnn1-c1ccccc1` belongs 1.85%.
On to `Cc1cc(NC(=O)/C=C/C(=O)N(c2ccccc2C)C(C(=O)NC2CCCC2)c2ccc(F)cc2)no1` (stereo unspecified), for which the inhibition was 2.4%.
Then `Cc1cc(-c2n[nH]c(=S)n2-c2ccc(C)c(C)c2)no1`, with 3.32% (active).
Then `O=C(Nc1cccnc1)c1cc([N+](=O)[O-])ccc1Cl`, with 1.12%; and `COc1cc(/C=C/C(=O)OCC(=O)NC(=O)NCc2ccccc2)ccc1OCC#N`, with 0.97%.
Then `CC(NS(=O)(=O)c1ccccc1)c1n[nH]c(=S)n1-c1ccccc1` (stereo unspecified), with 3.52% (active).
Turning to `CCSc1ccccc1C(=O)NCc1ccc(OC)cc1`, the inhibition is 0.41%.
Then `CCOc1ccc(C(=O)NC(=S)Nc2ccc(N3CCOCC3)c(Cl)c2)cc1[N+](=O)[O-]`, with 1.74%; and `CN(C)c1ccc(NC(=O)CSc2n[nH]c(-c3ccco3)n2)cc1`, with -0.7%.
Then `CC(=O)Nc1cccc(/C(C)=N/NC(=O)c2c(-c3ccccc3Cl)noc2C)c1`, with -0.07%; and `COCc1c(C(=O)N/N=C/C2CC=CCC2)nnn1-c1nonc1N` (stereo unspecified), with 0.44%; and `CCCCC(CC(C)O)c1n[nH]c(=S)n1-c1ccccc1` (stereo unspecified), with 0.58%.
To `O=[N+]([O-])c1ccc(NCCCO)c(C(F)(F)F)c1` belongs 0.52%; to `COc1cccc(Nc2nnc(SCC(=O)N3CC(=O)Nc4ccccc43)s2)c1`, 0.32%; to `CC(C)N(C(=O)CSc1nc(COc2ccccc2)nc2ccccc12)C(C)C`, 0.48%.
In the case of `Cc1c(-c2ccccc2)cn2c1-c1ccc(C)n1CC2`, the inhibition is 0.83%.
To `Nc1ccc(S(=O)(=O)Nc2nccc(/C=C/c3ccc(Br)s3)n2)cc1` belongs 1.17%.
Then `Cc1c(C=O)n(C)n(-c2ccccc2)c1=O`, with 0.28%; and `O=C(NC(=O)N1CCOCC1)c1ccccc1`, with 0.27%.
Then `O=C(CN1CCc2ccccc21)NC(c1ccccc1)c1ccccc1`, with -0.59%.
As to `Cc1ccc(NNC(=O)C2CCC2)cc1C`, the inhibition is 0.43%.
With `CCOCCCNC(=O)C(=O)NCCCOCC`, the inhibition is 0.9%.
